Screens from PubChem BioAssay.
The list is not random: actives were taken first. Their share in the collection is about 2.4%.
PfM18AAP inh-1 – PfM18AAP enzyme inhibition; recombinant PfM18AAP, H-Glu-NHMec fluorogenic cleavage; inhibition, % at 7.35 µM; 290,000 compounds, 1.2% hits;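 active means inhibition above the campaign mean inhibition over all tested compounds plus 3 SD, cut at about 28% in these data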;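 further: 0% = plate median of test compound wells and 100% = 2 mM ZnCl2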
APOBEC3A inh – human APOBEC3A DNA deaminase inhibition; 330,000 compounds, 0.41% hits; recombinant A3A, FAM/TAMRA ssDNA deamination fluorescence; inhibition, % at 20 µM;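 active means at least 40% inhibition at 20 µM here, with at most 30% in a related deaminase screen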;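 further: plate controls were A3A with DMSO for no effect and wells lacking A3A enzyme for full effect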
Target sequence (P31941 whole entry, looked up): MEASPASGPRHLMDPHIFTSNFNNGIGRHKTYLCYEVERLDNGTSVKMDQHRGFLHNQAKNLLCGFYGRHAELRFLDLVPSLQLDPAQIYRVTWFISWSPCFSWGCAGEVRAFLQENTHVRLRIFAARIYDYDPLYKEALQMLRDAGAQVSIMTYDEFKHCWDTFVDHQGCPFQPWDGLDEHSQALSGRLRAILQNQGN
CR mimetic SO – lowers age-related superoxide in aged yeast cells. 330,000 compounds, 0.18% hits. S. cerevisiae aged cells, superoxide DHE fluorescence; stronger effect = lower value. superoxide response (% of plate mean), % at 10 µM. AID 2690;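 active means superoxide response under a set limit, about three screen SD below normal, cut at about 65% in these data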;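 further: yeast aged for seven days with compound at 30 °C before DHE staining; 100% = average MFI of all compound-treated wells on the plate with controls excluded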
APOBEC3G inh – inhibitors of human APOBEC3G DNA deaminase; Q9HC16; recombinant A3G, ssDNA deamination FAM/TAMRA fluorescence; inhibition, % at 20 µM; 330,000 compounds, 0.28% hits;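 active means inhibition of at least 40% at 20 µM, with no more than 30% in the related APOBEC3A deaminase screen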;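 further: plate controls were DMSO wells with A3G for no effect and wells lacking A3G enzyme for full effect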
PfGluPho inh – PfG6PD (Plasmodium falciparum) enzyme inhibition | 350,000 compounds, 0.78% hits | PfGluPho enzyme, NADPH resazurin-diaphorase fluorescence | inhibition, % at 20 µM;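 active means inhibition reaching at least a set limit at 20 µM in the primary screen, cut at about 59% in these data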;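 further: 0% = DMSO wells with substrate and 100% = DMSO wells lacking glucose-6-phosphate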
PfM18AAP inh-2 – confirmation of Plasmodium falciparum M18 aspartyl aminopeptidase inhibitors | shares compounds with PfM18AAP inh-1 | recombinant PfM18AAP, H-Glu-NHMec fluorogenic cleavage | inhibition, % at 7.35 µM | 2,400 compounds, 28% hits | AID 2170;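 active means mean inhibition over replicate wells above the hit cutoff set for the earlier primary screen, cut at about 29% in these data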;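 further: 0% = median of test compound wells and 100% = 2 mM ZnCl2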
CTSL1 confirm – counter-screen for PFM18AAP inhibitors: confirmation of human cathepsin L inhibitors; 2,400 tested, under 10 active; purified cathepsin L1, Z-Leu-Arg-MCA fluorescence; inhibition, % at 5.96 µM; shares compounds with PfM18AAP inh-1;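 active means average inhibition across replicates above the hit cutoff set in the earlier primary screen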;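 further: 0% = median of test compound wells and 100% = Z-Phe-Ala-diazomethylketone 1 µM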
Target sequence (P07711 whole entry, looked up): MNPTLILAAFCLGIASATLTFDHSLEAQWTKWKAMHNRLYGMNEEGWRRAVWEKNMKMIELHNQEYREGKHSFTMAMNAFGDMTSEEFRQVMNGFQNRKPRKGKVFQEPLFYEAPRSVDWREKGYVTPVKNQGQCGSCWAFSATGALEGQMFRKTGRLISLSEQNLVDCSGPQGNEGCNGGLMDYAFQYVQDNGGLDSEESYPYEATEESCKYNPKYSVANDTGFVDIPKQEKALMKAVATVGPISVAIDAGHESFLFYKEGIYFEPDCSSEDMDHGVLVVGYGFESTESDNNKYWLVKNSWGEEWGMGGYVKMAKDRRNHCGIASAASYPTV
Starred values were filed as active, the others as inactive; x = not tested or not shown.

SMILES	PfM18AAP inh-1	APOBEC3A inh	CR mimetic SO	APOBEC3G inh	PfGluPho inh	PfM18AAP inh-2	CTSL1 confirm
COC(=O)c1[nH]c2ccc(F)cc2c1NS(=O)(=O)c1ccc(F)c(C)c1	0	5	106	-1	20	x	x
Cc1cccc(N=C(NO)c2nonc2N)c1	33*	5	128	0	-2	13	-2
COc1ccc(C2C(C(C)=O)=C(O)C(=O)N2c2nc3ccccc3s2)cc1OC (stereo unspecified)	34*	-2	106	-11	16	-26	2
N#CCCN(C(=O)CN1CCN(S(=O)(=O)c2ccc(Cl)s2)CC1)c1ccc(F)cc1	x	-1	97	-5	17	x	x
CCOc1ccc(C(=S)N2CCCC2)cc1	-4	-4	95	-1	12	x	x
CC(C)(C)c1ccc(C(=O)NCCC(=O)Nc2cc(Cl)ccc2N2CCOCC2)cc1	x	12	100	4	17	x	x
CCOc1ccc(NC(=S)N2CCN(S(C)(=O)=O)CC2)cc1	2	-4	96	-8	5	x	x
Nc1nc(Nc2ccccc2)n[nH]1	45*	0	102	-1	-1	4	2
Cc1nnc(Nc2ccc3c(c2)OCO3)c2ccccc12	-2	-3	103	-1	11	x	x
COc1cc(C(=O)OCC(=O)NC2CC2)ccc1OCCC(C)C	x	0	95	0	-9	x	x
N#CC1=C(N)Nc2ncnn2C1c1ccccc1 (stereo unspecified)	38*	-3	81	-5	x	-41	0
O=C(O)c1ccc(-n2c(O)c(C=C3N=c4ccccc4=N3)sc2=S)cc1	51*	2	131	1	19	-46	1
CN(C)c1ccc(N/C=C/C(=O)C(C)(C)C)cc1	22	-9	107	-5	34	x	x
O=C(CCc1nnc2ccc(NCc3ccco3)nn12)Nc1ccccc1F	48*	0	89	-2	8	-21	-1
Cc1ccc([C@@H]2C[C@H]3[C@@H](CN2S(=O)(=O)c2ccc(Cl)cc2)C(=O)C[C@@H](c2ccc(C)cc2)N3S(=O)(=O)c2ccc(Cl)cc2)cc1	x	x	x	x	-11	x	x
N=c1n(Cc2ccc(Cl)cc2)c2ccccc2n1CC(O)COc1ccccc1 (stereo unspecified)	-7	3	107	2	6	x	x
CCn1c(C)nc2cc(C(=O)NNC(=S)Nc3ccc(C)cc3)ccc21	40*	5	98	1	1	-52	-1
O=C(NNc1cc(Cl)ccc1Cl)c1cccs1	52*	-4	84	-3	16	28	-1
Cc1cnc(NC(=O)c2ccc3c(c2)OCCO3)s1	x	-2	118	-5	16	x	x
Cc1ccc(O)c(NC(=O)/C=C/C(=O)O)c1	33*	-3	85	-9	20	-22	4
COc1ccc2nc(C)cc(SCC(=O)N/N=C/c3ccc(O)c(O)c3)c2c1	60*	7	115	4	1	63*	-5
CNC(=O)C1C(=S)NC(N)=C(C#N)C1c1ccccc1 (stereo unspecified)	47*	-3	99	39	42	23	0
COCCNC(=O)NC1(C(F)(F)F)Oc2ccc(Cl)cc2O1 (stereo unspecified)	83*	-1	101	-2	-23	61*	1
Cc1sc2ccccc2[n+]1CC(=O)c1ccccc1	52*	-4	94	-7	52	11	0
Cn1nc(C(F)(F)F)c2cc(NC(=O)OCc3ccc(C(C)(C)C)cc3)sc21	10	5	x	3	28	x	x
SMILES	PfM18AAP inh-1	APOBEC3A inh	CR mimetic SO	APOBEC3G inh	PfGluPho inh	PfM18AAP inh-2	CTSL1 confirm
CC1CC(C)(C)CC2(C1)NC(=S)N(c1ccccc1)N2 (stereo unspecified)	36*	0	100	-2	9	-48	-14
CC(OC(=O)/C=C/c1ccccc1)C(=O)Nc1cccc(C#N)c1 (stereo unspecified)	x	-1	99	-5	4	x	x
CC(/C=C/c1ccccc1)=N\Nc1nc(C)cc(C)n1	39*	-1	135	-4	-1	-35	-1
Cc1[nH]nc2c1C(c1cccs1)C(C#N)=C(N)O2 (stereo unspecified)	35*	-2	106	-7	5	21	-4
Cc1ccc(NC(=S)Nn2cnnc2)c(C)c1	72*	0	112	9	x	65*	0
COc1ccc(C(=O)NCC2(c3ccc(OC)c(OC)c3)CCCC2)cc1OC	x	x	x	x	-10	x	x
COc1cccc(NC(=O)C(OC(=O)/C=C/c2ccc3c(c2)OCO3)c2ccccc2)c1 (stereo unspecified)	32*	2	98	-4	-16	-38	-7
O=C(NNC(=O)c1ccccc1OCc1ccccc1)c1ccccc1F	7	-3	94	-3	4	x	x
COc1cc(NC(=O)c2ccccc2)c(OC)cc1NC(=O)CN1C(=O)N(C)C2(CCCCC2)C1=O	x	-3	x	-9	17	x	x
CCOC(=O)/C(=C\C=C1/Sc2ccccc2N1CC)C(C)=O	45*	x	130	x	33	-20	8
O=C(NNc1nc2ccccc2s1)c1ccccc1F	47*	2	91	2	-6	-5	6
Cc1cc(=O)[nH]c(SCC(=O)c2ccc(O)c(O)c2)n1	68*	-1	86	-3	-6	59*	-4
Cc1cccc(NC(=O)CSc2nnc3ccc(-c4cccnc4)nn23)c1	x	x	x	x	-2	x	x
Cc1cc2nc3ccc(=[N+](C)C)cc-3sc2cc1N	36*	x	x	x	102*	-18	10
CC(C)CCC1(CCO)C(=O)N=C(N)NC1=O (stereo unspecified)	x	x	x	x	-3	x	x
Cn1c(C(=O)O)cnc1Sc1ncc(C(F)(F)F)cc1Cl	2	0	104	-6	15	x	x
Cc1ccc(S(=O)(=O)N2CCC3(CC2)OCCO3)s1	3	-3	106	-5	7	x	x
CN(C)/C=C(/C(=O)c1ccc(Cl)cc1)n1cncn1	40*	-2	90	-7	-20	0	2
Cc1cnc(SCCc2ccncc2)nc1C	62*	-3	92	5	x	-8	-1
Cc1cc(-n2c(C)cc(C(=O)CSc3nnnn3-c3ccccc3)c2C)no1	-5	-3	84	-3	12	x	x
COc1ccc(Cl)cc1NC(=O)NNC(=O)C(=O)Nc1ccc(F)cc1	x	x	x	x	-22	x	x
NNc1nc(-c2ccccc2Cl)nc2ccccc12	45*	-9	101	5	3	-4	-4
